HCMV inh: qHTS Assay for inhibitors of the human cytomegalovirus (HCMV) | HFF cells, HCMV-luciferase reporter, 72 h; hits give low values | AID 1259415, 2018 | activity change, negative = inhibition, % at 57.5 µM | 410,000 tested, 4.5% active; in the data active = activity change below about -60%; inconclusive = no clear call, values can overlap the other calls; inactive = above about -39%
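HFF cells seeded 16 h at 37C, treated with compounds, infected with luciferase-reporter HCMV at MOI 1 PFU/cell; luciferase read at 72 h post infection, normalized to buffer-only and Salinomycin controls.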
Lassa entry inh: qHTS for Inhibitors of binding or entry into cells for Lassa Virus | Lassa virus pseudotype entry inhibition, cell reporter | Potency, µM (highest dose often 37.9 µM), without a hit: at the top dose activity change, negative = inhibition, hits mostly inhibitors | 300,000 tested, 1.2% active | AID 540256, 2011; calls by dose curve; tested in HEK293 cells; note: potency is the fitted concentration of half-maximal effect; nearly all actives have a fitted effect of over 50% in size
VACV Venus inh: qHTS for Stage-Specific Inhibitors of Vaccinia Orthopoxvirus: Venus Reporter Primary qHTS. Vaccinia virus Venus reporter expression, fluorescence. Potency, µM (top dose mostly 36.5 µM), without a hit: top-dose activity change, negative = inhibition, usual class: inhibitors. 330,000 tested, 0.46% active. AID 720580, 2013; calls by dose curve; tested in A549 cells; note: potency is the fitted concentration of half-maximal effect; nearly all actives have a fitted effect of over 30% in size
HCV inhibitor: qHTS Assay for Inhibitors of Hepatitis C Virus (HCV) | Huh7.5.1 HCVcc-Cre infection, luciferase reporter, 44 h | 340,000 tested, 3.4% active | Potency, µM (top dose mostly 41.8 µM), without a hit: top-dose activity change, negative = inhibition, usual class: inhibitors | AID 651820, 2012; active = well fitted inhibition curve with a large enough effect; inconclusive = small, poorly fitted or top-dose-only effect, or another doubt; inactive = no such curve, though single readings can be large or run the other way; note: potency is the fitted concentration of half-maximal effect
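Cells seeded at 1,000/well and cultured 4 h, then compounds added followed by HCVcc-Cre virus (~0.5 moi). After 44 h further culture, luciferase substrate was added, plates held 15 min at room temperature, and luminescence read for 15 sec.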
Vaccinia mCherry: qHTS for Stage-Specific Inhibitors of Vaccinia Orthopoxvirus: mCherry Reporter Primary qHTS | Vaccinia virus mCherry reporter infection, fluorescence | Potency, µM (doses to about 36.5 µM), for inactives: at the highest dose activity change, negative = inhibition, actives largely listed as inhibitors | 310,000 tested, 0.63% active | AID 720579, 2013; calls by dose curve; tested in A549 cells; note: potency is the fitted concentration of half-maximal effect; nearly all actives have a fitted effect of over 35% in size
MARV entry inh: qHTS for inhibitors of binding or entry into cells for Marburg Virus. Potency, µM (series often up to 37.8 µM), for inactives: at the top dose activity change, negative = inhibition, most hits filed as inhibitors. 300,000 tested, 1.8% active. AID 540276, 2011. Marburg virus pseudotyped entry inhibition, cell reporter; calls by dose curve; tested in HEK293 cells; note: potency is the fitted concentration of half-maximal effect
The depositor's hits bear a star; [ ] = dose if it differs, or a comment. Most compounds without a hit are left out; they make up all but 7.8% or so of the library. % is set by controls: 0 for no effect and ±100 for the full control effect.

Screening Oc1ccccc1/C=N/NC(=S)NC1CC2C=CC1C2 (centres undefined) returned HCMV inh inconclusive, Lassa entry inh inconclusive, VACV Venus inh -13%[7.34 µM], HCV inhibitor -24%, Vaccinia mCherry -25%[7.34 µM] and MARV entry inh inconclusive.
Cc1cccc(-n2[nH]c3c4c(ccc3c2=O)C(=O)c2ccccc2C4=O)c1 was read as HCMV inh -28, Lassa entry inh 0%, VACV Venus inh -5%, HCV inhibitor inconclusive, Vaccinia mCherry -15% and MARV entry inh -13%.
`CC(C)(C)OC(=O)N1CCC(c2c(C(=O)NCCN3CCC(Cc4ccccc4)CC3)cnn2-c2cccc(Cl)c2)CC1` gave HCMV inh -100*, Lassa entry inh inconclusive, VACV Venus inh 11µM* and Vaccinia mCherry 11µM*.
For COc1cccc(C(=O)N2CCc3c(C(=O)NC(C)c4ccco4)c(OC)cc(=O)n3CC2)c1OC (centres undefined) the results were VACV Venus inh 8% and Vaccinia mCherry -4%.
For CCOC(=O)c1c(C)[nH]c(C)c1S(=O)(=O)N1CCC(C(=O)NCc2ccccc2)CC1 the results were HCMV inh 8, Lassa entry inh -9%[46.1 µM], VACV Venus inh -5% and Vaccinia mCherry -12%.
`CCN1CCN(C(=O)c2ccc3c(=O)n(Cc4ccccc4OC)c(=S)[nH]c3c2)CC1` gave HCMV inh -25, Lassa entry inh 0%, HCV inhibitor 11µM* and MARV entry inh 2%.
COC1CCC(OC2CC(C3(C)CCC4(CC(O)C(C)C(C(C)/C=C(\C)C(=O)C(C)CC(C)C(=O)O)O4)O3)OC3(OC(C4OC(O)(CO)C(C)CC4C)CC3C)C2C)OC1C (centres undefined) was read as HCMV inh -98*, Lassa entry inh 0.32µM*, VACV Venus inh 7.9µM*, HCV inhibitor 0.32µM*, Vaccinia mCherry 6.3µM* and MARV entry inh inconclusive.
CC(=O)Nc1ccc(NC(=O)Cn2c(=O)n(-c3ccc(C)cc3)c(=O)c3oc4ccccc4c32)cc1 was read as HCMV inh -65*, Lassa entry inh inconclusive, VACV Venus inh -7%, HCV inhibitor -6%, Vaccinia mCherry -11% and MARV entry inh inconclusive.
`Cc1ccc(C(=O)Nc2ncc(Cc3ccccc3)s2)o1` gave HCMV inh -8, Lassa entry inh inconclusive, HCV inhibitor inconclusive and MARV entry inh 5.2µM*.
COCCN1CCN(c2c(C)c(C)nc3cc(-c4cccc(OC)c4)nn23)CC1 was read as HCMV inh 42, Lassa entry inh inconclusive, VACV Venus inh -20%, HCV inhibitor inconclusive, Vaccinia mCherry -4% and MARV entry inh 21%[46.1 µM].
For Cc1cc(C)c2c(NC(=O)CCl)nn(C)c2n1 the results were HCMV inh -110*, Lassa entry inh inconclusive, VACV Venus inh inconclusive, HCV inhibitor inconclusive, Vaccinia mCherry 4.5µM* and MARV entry inh inconclusive.
`Cc1noc(C)c1S(=O)(=O)N1CCC(C(=O)NCCC2=CCCCC2)CC1` gave HCMV inh -102*, Lassa entry inh 11%, VACV Venus inh -9%, HCV inhibitor inconclusive, Vaccinia mCherry -5% and MARV entry inh inconclusive.
For Cc1cccc(C)c1Nc1c(-c2ccccc2F)nc2ccccn12 the results were HCMV inh -3.
`Fc1ccc2[nH]c3c(N4CCc5ccccc5C4)ncnc3c2c1` gave HCMV inh -40, Lassa entry inh inconclusive, VACV Venus inh -11%[7.34 µM], HCV inhibitor 5µM*, Vaccinia mCherry -19%[7.34 µM] and MARV entry inh inconclusive.
COc1ccc(C(=O)c2sc(NC(C)C)nc2N)cc1OC was read as HCMV inh inconclusive, Lassa entry inh 9%, VACV Venus inh 11µM*, HCV inhibitor inconclusive and MARV entry inh -8%.
For O=C(CSc1nc2c([nH]c3ccccc32)c(=O)n1-c1ccccc1)NCc1ccc(F)cc1 the results were HCMV inh -29, Lassa entry inh inconclusive, VACV Venus inh 3% and Vaccinia mCherry 3%.
`CC(=NNC(=S)N1CC2CCC(CC2)C1)c1ccncn1` gave HCMV inh -98*, Lassa entry inh 0.32µM*, VACV Venus inh 6.3µM*, HCV inhibitor 0.32µM*, Vaccinia mCherry 1.6µM* and MARV entry inh inconclusive.
O=C(Nc1nc2cc3c(cc2s1)OCCO3)C1CCCCC1 was read as HCMV inh 1, Lassa entry inh 10µM*, VACV Venus inh -26%, HCV inhibitor inconclusive, Vaccinia mCherry inconclusive and MARV entry inh inconclusive.
O=[N+]([O-])c1cc(-c2nc(-c3ccccc3)no2)ccc1NCCc1ccccc1 was read as HCMV inh 22, Lassa entry inh -6%[46.1 µM], VACV Venus inh 3%, Vaccinia mCherry -11% and MARV entry inh 0%[46.1 µM].
`COc1ccc(C(=O)Cn2nc(CNc3ccc(Br)cc3)[n+]3c2CCCCC3)cc1` gave HCMV inh -60*, Lassa entry inh -27%, VACV Venus inh -8%, HCV inhibitor -2%, Vaccinia mCherry -6% and MARV entry inh inconclusive.
For Fc1ccc(Nc2nc(-c3ccncc3)cs2)cc1 the results were HCMV inh 71, Lassa entry inh 12%, VACV Venus inh -21%, HCV inhibitor inconclusive, Vaccinia mCherry -8% and MARV entry inh -61%.
Screening CCCOc1ccc(S(=O)(=O)N2CCN(C)CC2)c2ccccc12 returned HCMV inh -61*, Lassa entry inh -2%, VACV Venus inh -25%, HCV inhibitor -20%, Vaccinia mCherry inconclusive and MARV entry inh -3%.
For CC(=O)N1c2ccc(S(=O)(=O)N3CCC(C(=O)Nc4cc(C)cc(C)c4)CC3)cc2CC1C (centres undefined) the results were HCMV inh -61* and HCV inhibitor 3%.
Screening COc1ccc(NC(=O)C(C2CC2)n2c(=O)c(-c3cc4ccccc4[nH]3)nc3ccccc32)cc1 (centres undefined) returned HCMV inh -97*, VACV Venus inh inconclusive and Vaccinia mCherry inconclusive.
COc1ccc(OC)c(NC(=O)c2cccn2-c2nnc(N3CCCCC3)s2)c1 was read as HCMV inh 0, Lassa entry inh 14%[46.1 µM], VACV Venus inh 1% and Vaccinia mCherry -6%.
Screening O=C(Nc1cccc(-c2cnc3ccccc3n2)c1)c1ccccc1 returned HCMV inh -17, Lassa entry inh 2%, HCV inhibitor inconclusive and MARV entry inh -11%.
For O=C(c1ccncc1)N1CC(=O)N2[C@H](CO)[C@H](c3ccc(Br)cc3)[C@@H]2C1 the results were HCMV inh -13.
`O=C(Nc1ccccc1F)c1ccc(Cn2nc(N3CCN(c4ccccc4)CC3)ccc2=O)o1` gave HCMV inh inconclusive, Lassa entry inh inconclusive, VACV Venus inh -13% and Vaccinia mCherry inconclusive.
`COc1ccc(-n2c(/C=C3\C(=O)Nc4ccccc43)nc3ccccc3c2=O)cc1` gave HCMV inh -64*, Lassa entry inh inconclusive, VACV Venus inh -12%, HCV inhibitor -6%, Vaccinia mCherry inactive and MARV entry inh inconclusive.

Source: PubChem BioAssay
